Pf growth 48h: P. falciparum growth inhibition at 48 hours (one generation). 5.9% of 310,000 active. Potency, µM (series often up to 28.7 µM), usual class: inhibitors. P. falciparum luciferase growth in erythrocytes, 48 h. AID 504832
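A one-generation exposure of luciferase-tagged malaria parasites in RPMI 1640/Albumax erythrocyte culture, 37 C and 5% CO2. Inhibition is inferred from decreased luminescence after adding detection reagent.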
Cycloheximide cs: counter-screen hit for Shiga toxin inhibitors, cycloheximide. cell reporter, cycloheximide protein synthesis inhibition counterscreen. AID 2314. max response, %. 12% of 300,000 active; in the data active = max response mostly above about 13%, no sharp cut-off; inactive = mostly below about 14%; also: read at 38.3 µM for the half of the compounds with a filed dose
SARS PLP yeast: SARS-CoV PLP inhibition in yeast; Potency, µM (series often up to 32.9 µM), actives largely listed as activators; AID 485353; S. cerevisiae expressing SARS-CoV PLpro, growth rescue; 0.19% of 330,000 active; calls by dose curve; also: nearly all actives have a fitted effect of over 55% in size
NS1 function inh: inhibitors of influenza NS1 protein function. Potency, µM (series often up to 46.1 µM). 0.4% of 270,000 active; calls by dose curve; also: actives are rising curves; nearly all actives have a fitted effect of over 50% in size
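A cell-based growth assay was used: compounds that relieve NS1-induced slow growth of budding yeast raise OD600. Assay medium was yeast nitrogen base with ammonium sulphate and -URA supplement, pH 6.0, with 2% galactose.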
Shiga toxin inh: Shiga toxin inhibition | 9.2% of 290,000 active | inhibition, % at 38.7 µM | Vero cells, Shiga toxin protein synthesis inhibition reporter; in the data active = inhibition mostly above about 28%, no sharp cut-off; inactive = mostly below about 43%
Pf growth 96h: inhibits malaria parasite growth, 96 h; P. falciparum luciferase reporter growth, 96 h; Potency, µM (doses to about 28.7 µM), most hits filed as inhibitors; 6.9% of 320,000 active; AID 504834
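Infected RBCs, 2% Hct / 0.05% parasitemia final; luciferase-reporter P. falciparum; cpd 96 h, 37 C, 5% CO2; luciferase detection reagent; luminescence.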
Of the large screens only hits and unclear results are named; the others gave an inactive call. Compounds with a hit are over-represented: about 21% of the library has one in this group of screens. Unless noted, calls follow the shape of the dose curve; as a rule, active = well fitted inhibition curve with a large enough effect; inconclusive = small, poorly fitted or top-dose-only effect, or another doubt; inactive = no such curve, though single readings can be large or run the other way.

N#CCSc1nnc(-c2sc3ccccc3c2Cl)o1	Cycloheximide cs 42
Cc1ccccc1CN1CCC(n2nccc2NC(=O)c2ccc3c(c2)OCO3)CC1	Shiga toxin inh 34, Pf growth 96h 9.3µM
Cc1noc(NS(=O)(=O)c2ccc(NC(=O)C34CC5CC(C3)CC(n3cnc(Cl)n3)(C5)C4)cc2)c1C	none
CC(C)=C1C2CCC1C1C(=O)N(c3nc(-c4ccccc4)c(C)s3)C(=O)C21 (stereo not given)	none
O=C(Nc1ccc(N2CCN(C(=O)c3ccco3)CC2)cc1)c1ccccc1F	Pf growth 48h inconclusive, Cycloheximide cs 22, Pf growth 96h inconclusive
O=C(Nc1cccc2ccccc12)c1ccc(Br)o1	Pf growth 96h 15µM
Cc1cc(C(=O)OC(C(=O)Nc2ccc(C)c(Cl)c2)c2ccccc2)c(C)o1 (stereo not given)	Pf growth 48h 10µM, Pf growth 96h inconclusive
C#CCOCCOCCOCCNc1nc(N2CCN(C(=O)C(Cc3ccc(O)cc3)n3cc(C(N)CC(C)C)nn3)CC2)nc(N2CCN(C(=O)C(Cc3cc4ccccc4[nH]3)n3cc(C(N)Cc4ccc(O)cc4)nn3)CC2)n1 (stereo not given)	Pf growth 48h inconclusive, Pf growth 96h 13µM
O=C(Nc1ccccc1)/C(=C/c1ccc(F)cc1)NC(=O)c1ccco1	none
O=C(Nc1ccc2c(c1)OCO2)c1ccc(N2CCCC2)c([N+](=O)[O-])c1	Cycloheximide cs 34, Pf growth 96h inconclusive
CC1CCCCC1NC(=O)Cc1ccc(S(=O)(=O)N2CCOCC2)s1 (stereo not given)	Pf growth 48h inconclusive, Pf growth 96h 11.7µM (no result: Cycloheximide cs, NS1 function inh, Shiga toxin inh)
NS(=O)(=O)c1ccc(N=Nc2ccc(O)c3ncccc23)cc1	Pf growth 48h 2.6µM, Pf growth 96h inconclusive
Cc1ccc(-c2nnc3c4ccccc4c(C)nn23)cc1S(=O)(=O)N1CCN(CCO)CC1	Pf growth 48h 0.415µM, Pf growth 96h inconclusive
COc1ccc(C(C)=O)cc1COC(=O)C1CC(=O)N(Cc2ccccc2)C1 (stereo not given)	none
Cn1c(N)c(S(=O)(=O)NCc2ccc(F)cc2)c(=O)n(C)c1=O	none
C=C(C(=O)c1ccccc1)C(C(=C)C(=O)c1ccccc1)c1ccc(OC)cc1	Pf growth 48h 2.1µM, Pf growth 96h inconclusive
CCCCCCOC(=O)Sc1nc2ccccc2o1	Cycloheximide cs 28.7, Shiga toxin inh 43.1 (no result: Pf growth 48h)
CC1=NN(/C(=N\c2nnc(C)s2)Nc2ccccc2)[C@H](c2cccc3ccccc23)S1	Pf growth 48h 6.6µM, Pf growth 96h 9.3µM
COc1ccc(C(=O)NC(=S)Nc2cccc3ncccc23)cc1[N+](=O)[O-]	Pf growth 48h inconclusive, Pf growth 96h inconclusive
O=C(Nc1cccc(S(=O)(=O)N2CCOCC2)c1)c1cn(-c2ccccc2)nc1-c1ccc(F)cc1	none
Cc1cccc(NC(=O)c2ccc(Cl)c(S(=O)(=O)N3CCc4ccccc43)c2)n1	Pf growth 48h 12µM, Pf growth 96h 12µM (no result: Cycloheximide cs, NS1 function inh, Shiga toxin inh)
Cn1ncc2c(NCCc3ccccc3)nc(Cl)nc21	none (no result: Pf growth 48h, Cycloheximide cs, SARS PLP yeast, Shiga toxin inh, Pf growth 96h)
COc1ccc(CC(=O)Nc2ncc([N+](=O)[O-])s2)cc1OC	none
CCC1(c2ccccc2)C(=O)NCNC1=O	none
COc1ccc(Nc2nc(-c3cccc([N+](=O)[O-])c3)nc3ccccc23)cc1	Pf growth 48h inconclusive, Pf growth 96h inconclusive
COc1ccccc1CNC(=O)CN1C(=O)NC(c2ccccc2)(c2ccc(C)c(C)c2)C1=O (stereo not given)	Pf growth 48h 9.3µM, Pf growth 96h 9.3µM (no result: Cycloheximide cs, NS1 function inh, Shiga toxin inh)
CCOC(=O)N1CCN(C(=O)COC(=O)c2ccc(Cl)nc2)CC1	none (no result: Pf growth 48h, Cycloheximide cs, NS1 function inh, Shiga toxin inh, Pf growth 96h)
Cc1oc(-c2ccc(Cl)cc2)nc1CS(=O)CC(=O)NCc1ccccn1 (stereo not given)	Pf growth 96h inconclusive
COc1ccc(-n2c(O)c(C=Nc3ccccc3)c3ccccc3c2=O)cc1	none (no result: NS1 function inh)
Oc1ccccc1-c1nc(NCC2CCCO2)c2ccccc2n1 (stereo not given)	Pf growth 48h inconclusive, Pf growth 96h 10µM
O=c1c2cnn(-c3ccccc3)c2ncn1CCc1ccccc1	Cycloheximide cs 23, Shiga toxin inh 49
CC(C)N(C(=O)Nc1ccc2nccnc2c1)C(C)C	none
CC(=O)c1cccc(NC(=O)c2ccc(C)o2)c1	Cycloheximide cs 26, Pf growth 96h inconclusive (no result: NS1 function inh)
COc1ccccc1Oc1ccc2c(c1)C(=O)N(c1ccc(C)cc1)C2=O	none
Cc1cc(NC(=O)CSc2nccn2C)no1	none (no result: NS1 function inh)
CCCC(=O)Nc1ccc2oc(-c3ccncc3)nc2c1	Cycloheximide cs 20, Shiga toxin inh 68, Pf growth 96h inconclusive
CCC(c1nnc(SCC(=O)NC2CCCCC2)n1Cc1ccccc1)N(C)C (stereo not given)	Pf growth 48h inconclusive (no result: Cycloheximide cs, SARS PLP yeast, NS1 function inh, Shiga toxin inh)
CSc1ncc(C(=O)Nc2ccc(Cl)cc2)c(C)n1	Shiga toxin inh 39
Cc1ccc(OCC(=O)OCC(=O)N2c3ccccc3CC2C)cc1C (stereo not given)	none (no result: Cycloheximide cs, NS1 function inh, Shiga toxin inh)
Cc1cccc(OCC(=O)Nc2ccc3c(c2)OCO3)c1C	Cycloheximide cs 55
COC(=O)c1cccnc1NC(=S)NC1CCCCC1	Pf growth 48h inconclusive, Pf growth 96h inconclusive (no result: NS1 function inh)
CCc1nnc(NC(=O)CSc2ccc(-c3nc4ccccc4[nH]3)cn2)s1	Cycloheximide cs 26, Shiga toxin inh 83
CC1CCCN(c2ccc(C(=O)Nc3cccnc3)cc2[N+](=O)[O-])C1 (stereo not given)	Shiga toxin inh 48 (no result: NS1 function inh)
Cn1cc([N+](=O)[O-])c(C(=O)N/N=C/c2ccccc2)n1	none
Cc1ccc(OCC(=O)Nc2ccc(F)cc2)cc1	Cycloheximide cs 47, Shiga toxin inh 40 (no result: Pf growth 96h)
CC(C)CC(=O)C[C@H](O)C(Cl)(Cl)Cl	none (no result: Pf growth 48h, Cycloheximide cs, SARS PLP yeast, Shiga toxin inh, Pf growth 96h)
CCCn1c(N)c(C(=O)CSc2nnc3ccccn23)c(=O)n(C)c1=O	Pf growth 96h inconclusive (no result: Cycloheximide cs, NS1 function inh, Shiga toxin inh)
CCCN1C=CC(=CC=C(C#N)C#N)C=C1	none
CC(=O)N1CCc2c(sc(NC(=O)Cc3ccc(C)cc3C)c2C#N)C1	none
CCOc1ccccc1NC(=O)C1CCCN1S(=O)(=O)c1ccccc1C(F)(F)F (stereo not given)	Pf growth 48h 8.3µM, Pf growth 96h inconclusive (no result: Cycloheximide cs, NS1 function inh, Shiga toxin inh)
CCn1c(=O)n(CC)c2cc(N3CCCC3)c(NC(=O)c3ccccc3C)cc21	Pf growth 48h inconclusive, Pf growth 96h 9.3µM
O=C(O)c1cccnc1Sc1ccc(Br)cc1	none
CCN(CC)CC(C)(C)COC(=O)c1oc2ccccc2c1C	Shiga toxin inh 43
CCNC(=S)N/N=C/c1cccc(C)c1	Cycloheximide cs 37, Shiga toxin inh 56
CCOc1ccc(S(=O)(=O)N(C)c2ccc(OCC(=O)NCCc3ccc(OC)cc3)cc2)cc1	Pf growth 96h 3.3µM
Cc1ccc(S(=O)(=O)N2CCN(c3ncnc4scc(-c5ccc(F)cc5)c34)CC2)cc1	Pf growth 48h inconclusive (no result: Cycloheximide cs, NS1 function inh, Shiga toxin inh)
O=S(=O)(Nc1nc2ccccc2s1)c1cnc(Cl)c(Br)c1	none
CC(C)Sc1nnc(CNC(=O)C23CC4CC(CC(C4)C2)C3)n1C1CCCCC1	none

Source: PubChem BioAssay (National Center for Advancing Translational Sciences (NCATS))
